# ChEMBL document CHEMBL3988442, “University of Dundee, Small-Polar-MMV Screening Library” (2021)
# Columns and labels:
# [1] = molecular target: T1, Aspartate--tRNA(Asp/Asn) ligase (Mycobacterium tuberculosis (strain ATCC 25618 / H37Rv)) (UniProt P9WFW3); assay: Assay for Asp RNA synthetase-1 from Mycobacterium tuberculosis; format: functional; parameters: scale not given: direction of the effect not stated beside the values; details: 30 µM; further: in the data most compounds retested in dose-response had high values
# T1 sequence (whole entry): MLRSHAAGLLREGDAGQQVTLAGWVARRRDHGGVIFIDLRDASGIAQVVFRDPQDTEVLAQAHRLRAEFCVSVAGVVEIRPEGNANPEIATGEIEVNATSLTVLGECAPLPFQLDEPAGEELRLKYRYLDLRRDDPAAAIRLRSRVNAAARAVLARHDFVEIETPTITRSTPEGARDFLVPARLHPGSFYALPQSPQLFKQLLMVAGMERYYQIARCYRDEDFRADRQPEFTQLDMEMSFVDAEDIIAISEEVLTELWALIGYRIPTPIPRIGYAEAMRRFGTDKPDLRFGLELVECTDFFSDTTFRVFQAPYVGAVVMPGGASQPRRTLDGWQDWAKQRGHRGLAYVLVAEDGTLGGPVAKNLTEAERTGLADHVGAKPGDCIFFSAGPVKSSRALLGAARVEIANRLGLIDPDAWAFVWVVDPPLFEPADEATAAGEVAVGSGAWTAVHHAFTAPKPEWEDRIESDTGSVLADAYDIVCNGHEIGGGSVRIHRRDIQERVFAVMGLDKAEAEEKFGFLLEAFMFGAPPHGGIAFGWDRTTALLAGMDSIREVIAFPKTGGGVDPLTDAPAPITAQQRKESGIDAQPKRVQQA
# [2] = molecular target: Shiga toxin 2 (Escherichia coli O157:H7) (UniProt P09385+P09386); assay: E. coli 0.157:H7 Shiga Toxin SOP - stx2 screening assay; format: functional; parameters: scale not given: direction of the effect not stated beside the values; details: 30 µM
SMILES,Percent Effect [1] [%],Percent Effect [2] [%]
Cc1ccc(-n2nnc(CC(=O)N3CCSCC3)c2C)cc1,2.79,-35.4
CCn1ccnc1CN1CCN(CC(O)Cn2cccn2)CC1 (centres undefined),-1.83,-31.5
N#Cc1ccc(N2CCN(C(=O)c3cc(C4CC4)[nH]n3)CC2)c(F)c1,-6.09,-10.4
COc1ccc(CNCc2ccnc(N3CCCCC3)c2)cc1OC,-2.15,-57.5
CNS(=O)(=O)c1ccc(CNC(=O)NCC2CCCO2)cc1 (centres undefined),0.75,25.4
Cc1nccn1-c1cc(CNC(=O)c2ccccn2)ccn1,8.28,-3.43
Cc1nnc2n1CCN(CCC(=O)Nc1sccc1C#N)C2,1.26,22.9
O=C(c1ccccn1)N1CCn2cnc(COCC3CC3)c2C1,1.82,-5.26
O=C(NC1CC1)[C@H]1C[C@@H]2CCN(CCc3ccccc3)C[C@H]2O1,3.49,-10.6
O=C(Nc1cccnc1)N1CCC(n2ccc(C(F)(F)F)n2)CC1,-4.08,-16.7
CC(C1CC1)N(C)C(=O)c1cnc(-c2ccc3c(c2)OCO3)s1 (centres undefined),3.36,-42.7
CCc1cc(NCCc2ccc(O)cc2)n2nccc2n1,5.69,5.92
CNC(=O)c1cccnc1Oc1ccccc1,-3,8.4
COCCN1C(=O)CCC12CCN(C(=O)NC(C)C)CC2,-3.16,6
CCCn1nc2c(cc1=O)CN(CC(=O)Nc1nnc(C)s1)CC2,8.7,-2.85
CCc1nnsc1C(=O)N1CCCN(Cc2cnn(C)c2)CC1,3.06,7.82
CCN1CCN(c2ncc(-c3cc(C)no3)c(-c3ccc(C)s3)n2)CC1,2.72,2.82
